Data published in PubChem BioAssay AID1508608 (The Scripps Research Institute Molecular Screening Center, 2020).
The whole screen tested about 2,300 compounds, of which about 20 (0.9%) were called active.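 Rule for the calls: active = mean activation across replicates above 26.72%, the hit cutoff set for this confirmation screen; inactive = the rest.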 Shown is part of a subset that was picked to be rich in actives.

Molecular target: G-protein coupled receptor 151 (Homo sapiens) (UniProt Q8TDV0)
Assay: GPR151 agonism via beta-arrestin recruitment – cell-based, PathHunter beta-arrestin, luminescence, set 2, confirmation (AID 1508608);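 note: 0% = plate median of compound wells and 100% = EA reagent high control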
Details: GPR151 PathHunter beta-arrestin cells, 90 min, at 11.2 µM, hits give high values, 100% = signal from added EA reagent

Sequence of G-protein coupled receptor 151 (Homo sapiens) (Q8TDV0 whole entry, looked up): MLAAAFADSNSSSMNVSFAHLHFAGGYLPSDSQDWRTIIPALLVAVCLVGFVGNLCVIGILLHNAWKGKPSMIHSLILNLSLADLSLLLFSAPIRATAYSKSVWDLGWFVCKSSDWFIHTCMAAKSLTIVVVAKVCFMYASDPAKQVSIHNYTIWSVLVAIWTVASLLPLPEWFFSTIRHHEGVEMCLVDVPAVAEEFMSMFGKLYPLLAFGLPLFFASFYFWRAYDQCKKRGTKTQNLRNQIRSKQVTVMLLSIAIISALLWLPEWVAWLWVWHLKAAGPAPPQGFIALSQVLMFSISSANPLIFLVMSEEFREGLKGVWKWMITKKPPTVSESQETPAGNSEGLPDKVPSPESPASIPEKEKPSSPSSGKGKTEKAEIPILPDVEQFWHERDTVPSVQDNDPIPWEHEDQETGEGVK

activation, active:
COc1ccc(CCNc2ccnc(Nc3ccc(-n4ccnc4)cc3)n2)cc1 38.8%
CC(C)CC(NC(=O)C(C)NC(=O)CNC(=O)C(NC=O)C(C)C)C(=O)NC(C)C(=O)NC(C(=O)NC(C(=O)NC(C(=O)NC(Cc1c[nH]c2ccccc12)C(=O)NC(CC(C)C)C(=O)NC(Cc1c[nH]c2ccccc12)C(=O)NC(CC(C)C)C(=O)NC(Cc1c[nH]c2ccccc12)C(=O)NC(CC(C)C)C(=O)NC(Cc1c[nH]c2ccccc12)C(=O)NCCO)C(C)C)C(C)C)C(C)C (stereo not drawn) 101%
COc1ccc(CCN2C(=O)c3ccc(Oc4ccc(Nc5ncnc6ccccc56)cc4)cc3C2=O)cc1OC 40.5%
CC[C@@H](C(=O)C(C)[C@@H](O)[C@H](C)CCc1ccc(C)c(O)c1C(=O)O)C1OC(CC)(C2CC[C@](O)(CC)[C@H](C)O2)C[C@@H]1C (stereo partly drawn) 83.1%
CN1CCN(c2cc(-c3cn[nH]c3)ccc2NC(=O)Cc2cccc(Cl)c2)CC1 35.5%
CC[n+]1c(/C=C2\Sc3ccc(C)cc3N2CCO)ccc2ccccc21 31.2%
Cn1ncc2c(NCCc3ccc(Cl)cc3Cl)ncnc21 27.9%
COc1ccc(CCNc2cc(C)nc(Nc3ccc(-n4ccnc4)cc3)n2)cc1 41.2%
CCC(C)NC(=O)c1cc(=O)[nH]c2ccc(Br)cc12 (stereo not drawn) 88.5%
CC(=O)Oc1ccccc1N1C(=O)c2cccc([N+](=O)[O-])c2C1=O 28.3%

activation, inactive:
Cc1cc(Nc2ccc(N3CCOCC3)cc2)nc(Nc2ccc(-n3ccnc3)cc2)n1 17.5%
O=[N+]([O-])c1ccc2nc(SCc3ccc(I)cc3)sc2c1 3.08%
Cc1ccc(CN2CCN(Cc3ccc4cc(F)ccc4n3)CC2CCO)o1 (stereo not drawn) 4.51%
COc1cc(NC(=O)c2nn3c(C(F)(F)F)cc(-c4ccco4)nc3c2Cl)c(OC)cc1Cl -0.24%
Cc1ccc(NC(=O)/C(=C\c2ccco2)NC(=O)c2cccc(C)c2)cc1 0.99%
CC(=O)n1nc(-c2ccco2)nc1SCc1ccccc1 2.59%
Cc1nnc(Nc2cccc(F)c2)[nH]c1=O -3.86%
CN1CCN(C(=O)c2cc3c(=O)[nH]c4ccccc4c3s2)CC1 -2.02%
CC(=O)N1CCc2cc(Br)cc(S(=O)(=O)Nc3ccc(C)cc3C)c21 -9.66%
CCCN(C(=O)Cc1nc(-c2ccc(OC)cc2)no1)c1ccccc1C -0.07%
O=C(NCCc1nnc2n1CCN(Cc1ccccc1-c1ccco1)CC2)C1CCCO1 (stereo not drawn) -0.22%
COc1ccc(-c2onc(C(F)(F)F)c2-c2ccc(Cl)cc2)c(O)c1 0.9%
COc1ccc(S(=O)(=O)NC(N)=NCCc2ccccc2OC)cc1 0.59%
Cc1ccc([N+](=O)[O-])cc1NC(=O)C1C2/C=C\CCCCC21 (stereo not drawn) 0.67%
CNc1nc2c(-c3ccc(Cl)cc3)nnn2c2ccccc12 16.9%
N#Cc1c(-c2ccccc2)cc(-c2cccs2)nc1SC1CCCCC1O (stereo not drawn) 4.8%
O=C(Nc1cc(C(F)(F)F)ccc1Cl)c1ccc(C(=O)C(=O)c2ccccc2)cc1 -1.66%
CCCc1cc(=O)n2[nH]c(NCc3cccc(OC)c3)nc2n1 -0.18%
COc1ccccc1C(=O)NC(C)C(c1cccs1)N1CCOCC1 (stereo not drawn) -5.85%
O=C(O)CNC(=O)/C=C/c1ccccc1Cl -5.28%
O=C(CCNS(=O)(=O)c1ccc2[nH]c(=O)ccc2c1)N1CCC(N2CCCCC2)CC1 -4.32%
O=C(NCCCN1CCCC1)C(=O)Nc1ccc2nc3n(c(=O)c2c1)CCCCC3 -2.06%
COc1ccc2c(c1)N(C)/C(=c1/s/c(=c3/sc4nc5ccccc5n4c3=O)n(C)c1=O)S2 5.91%
O=C(CSc1nc(-c2ccccc2)cn1-c1ccccc1)Nc1ccccc1Cl 6.36%
CC(C)C[C@H]1NC(=O)[C@H]2CN(C(=O)c3cccc(Cl)c3)CCN2C1=O -3.06%
CC(C)[C@@H]1NC(=O)[C@@H]2C[C@H](NCc3cn(C)nc3-c3ccccc3)CN2C1=O -1.25%
Cc1ccc(-n2ncc3c(NCc4ccco4)ncnc32)c(C)c1 2.13%
CC(=O)C1C(c2cccc([N+](=O)[O-])c2)c2c(n[nH]c2C)CC1(C)O (stereo not drawn) 0.19%
CCc1ccccc1NC(=S)N(CCc1ccc(OC)c(OC)c1)Cc1cccnc1 12%
CC(=O)NCC(=O)N1CCC(c2nc(-c3ccncc3)ncc2-c2cccc(C)c2)CC1 0.35%
N/C(=N\c1nc(=O)c2ccccc2s1)NC(=O)c1cccc(Br)c1 0.6%
Cc1ccc(C2=N/C(=C\c3cccc(C(F)(F)F)c3)C(=O)O2)cc1[N+](=O)[O-] 3.7%
Cc1ccc2nc(NC(=O)CCCN3C(=S)NC(C)(C)CC3C)sc2c1 (stereo not drawn) 2.74%
O=C1C2CCCN2C(c2ccco2)N1c1ccc(F)cc1 (stereo not drawn) 2.43%
Cc1cccc(NCC(=O)N/N=C/c2ccccc2O)c1 -1.08%
Cc1ccc(O)c(NC(=O)COCc2cc(-c3ccc(F)cc3)on2)c1 -1.43%
O=C(Nc1ccc(F)cc1)N1CCN(c2ccc3nnc(-c4ccc(F)cc4)n3n2)CC1 -0.4%
O/N=C(\C=N\O)C12CC3CC(CC(C3)C1)C2 -1.69%
Cc1ccc(COc2cccc3c2CCN(C)C3=O)cc1 -4.68%
CN1CCN(C(CNS(=O)(=O)c2ccccc2)c2cccnc2)CC1 (stereo not drawn) -1.58%
COc1ccc(CCN2C(=O)c3cccnc3C2=O)cc1OC 2.67%
CCN(CC)C(=O)CN(c1ccccc1)S(=O)(=O)c1ccc(C)cc1 4.39%
Nc1ccccc1-c1nnn(CC(=O)Nc2ccc(Cl)cc2)n1 -3.19%
O=C(NCCC12CC3CC(CC(C3)C1)C2)c1cc([N+](=O)[O-])ccc1N1CCOCC1 6.89%
CCOc1ccc(NC(=O)/C(C#N)=C/c2c[nH]c3ccccc23)cc1 1.37%
Clc1nc(NCc2ccccc2)c2ncn(-c3ccccc3)c2n1 -0.22%
CCOC(=O)CCN(Cc1ccccc1F)S(=O)(=O)c1ccc([N+](=O)[O-])cc1 -3.3%
COC(=O)C1=C(C)NC(=O)NC1c1cc(OC)ccc1OC (stereo not drawn) 0.35%
CCC(C)NC(=O)c1cc2c(=O)oc3ccccc3c2s1 (stereo not drawn) 1.06%
OCCC1CN(Cc2ccc3nonc3c2)CCN1Cc1ccc(F)c(F)c1 (stereo not drawn) 11.5%
Cc1ccc(-n2ncc3c(=O)n(CC(=O)Nc4cccc(Cl)c4)cnc32)cc1C -0.5%
Cc1cc(Nc2ccc3c(c2)OCO3)nc(Nc2ccc(N3CCOCC3)cc2)n1 12.3%
CC(C)CCN1C(=O)C(C)(C)COc2cc(NC(=O)c3ccc4c(c3)OCO4)ccc21 -3.7%
CCN(CC)CCNC1=CC(=O)OC12CCCCC2 -1.78%
CCOC(=O)c1ccc(CN(Cc2c(Cl)cccc2Cl)S(=O)(=O)c2cccc([N+](=O)[O-])c2)cc1 0.8%
O=C1OC(c2ccc(Br)cc2)=N/C1=C\c1ccc(Br)cc1 0.61%
CN(C)c1ccc(CNCCC2CCOC(C)(C)C2)cc1 (stereo not drawn) 0.83%
CCC(C)NC(=O)C1CCN(S(=O)(=O)N2CCOCC2)CC1 (stereo not drawn) 7.37%
C#CCOc1c(Br)cc(C=O)cc1OC -0.43%
COc1ccc(NC(=O)c2cc3c(CO)cnc(C)c3oc2=N)cc1Cl -0.43%
O=C(Nc1nc2c(s1)-c1cccc3cccc-2c13)C1CC1 -2.94%
COc1ccc(OC)c(S(=O)(=O)NCCc2csc(-c3cccnc3)n2)c1 -1.44%
CCCCOC(=O)c1ccc(N2C(=O)c3cccc([N+](=O)[O-])c3C2=O)cc1 -3.4%
O=C(c1ccco1)N1CCN(C(=O)C2(S(=O)(=O)c3ccc(Cl)cc3)CC2)CC1 4.46%
CC1CCCN(C(=O)C(=O)N2CCCC(C)C2)C1 (stereo not drawn) 3.28%
Nc1nc(NC(=O)c2ccccc2)nn1-c1ccccc1 -4.73%
COc1ccc(C(=O)NCC2CCCN2S(=O)(=O)c2cccs2)cc1OC (stereo not drawn) -1.78%
Cc1ccc(-c2cc(=O)c3cc(Cl)ccc3o2)cc1 -6.67%
O=c1ccc(=O)n(CN(c2ccccc2)c2ccccc2)[nH]1 4.24%
Cc1ccc(-c2[nH]c(=S)[nH]c(=O)c2C#N)cc1 -2.95%
CC(C(=O)O)n1ncn2cccc2c1=O (stereo not drawn) 0.45%
CCOC(=O)c1c(NC(=O)c2ccc(Cl)cc2Cl)sc(C(=O)Nc2ccccc2F)c1C -10.1%
CCC1Oc2ccccc2N(CC(=O)NC2CCCCCC2)C1=O (stereo not drawn) -3.51%
CCOc1ccc(-c2ccc(/C=C3/C(=N)N4C=C(C)SC4=NC3=O)o2)c([N+](=O)[O-])c1 -0.37%
CCOc1ccc(-c2cc(C(=O)N/N=C/c3ccc(O)c(OCC)c3)[nH]n2)cc1 -0.84%
COc1ccc(-c2nc(Nc3ccccc3F)c3ccccc3n2)cc1OC 8.64%
CCCc1[nH]n(-c2ccc(F)cc2)c(=O)c1C=Nc1ccc(OCC)cc1 -1.39%
CC(=O)c1ccc(N2C(=O)c3ccc(Oc4ccc([N+](=O)[O-])cc4[N+](=O)[O-])cc3C2=O)cc1 -8.73%
O=C(CCC(=O)Nc1cc(C(F)(F)F)ccc1Cl)N/N=C\c1ccccc1O -2.79%
CC1=C(C(=O)OCc2ccco2)C(c2ccc(F)cc2)NC(=O)N1 (stereo not drawn) 3.69%
COc1ccc(-n2nc3c(c2NC(=O)c2c(F)cccc2F)CS(=O)(=O)C3)cc1 -1.16%
CC1CCCCC1NS(=O)(=O)c1ccc2c(c1)CCN2C(=O)C1CC1 (stereo not drawn) -8.17%
CCCn1c(=O)c2c(nc3n2CC(C)CN3c2cccc(Cl)c2)n(C)c1=O (stereo not drawn) 3.55%
O=C(Cn1ncc2c(=O)oc3ccccc3c21)Nc1nc2ccccc2s1 -0.55%
O=C(Cn1c(=O)n(Cc2ccccc2Cl)c(=O)c2cccnc21)Nc1ccc(F)cc1 -1.3%
CCC[n+]1c(/C=C2\Sc3ccccc3N2CC)ccc2ccccc21 15.4%
O=C(CCCn1c2ccccc2c(=O)c2ccccc21)Nc1cccc(Cl)c1 6.83%
COc1cc(/C=C/c2[nH]c(=O)[nH]c(=O)c2[N+](=O)[O-])ccc1OC(C)C -3.99%
CC1=NN(c2ccccc2)C(=O)/C1=C\c1ccc([N+](=O)[O-])cc1 -3.53%
COc1ccc(CCn2c(-c3ccc(Cl)cc3)csc2=Nc2ccc(F)cc2)cc1OC 2.13%
CCCCNC(=O)c1ccc2c(c1)ncn2-c1cc(OC)c(OC)c(OC)c1 3.91%
CC(=O)c1cccc(NC(=O)Oc2ccccc2)c1 2.16%
O=C(CCC(=O)Nc1ccc(F)cc1)N/N=C/c1cccc([N+](=O)[O-])c1 4.76%
